The campaign covered roughly 360,000 compounds. About 17,000 (4.7%) were called active. Not shown: some 5% with an inconclusive outcome. Rule as the data show it: active = activity change below about -50%; inconclusive = mostly about -30% to -49%; inactive = weaker than that. The sample as a whole holds a higher share of actives than the screen did. Where a SMILES comes first, the peptide text is derived from it. The star is where a group is joined. Bz = O=C(c1ccccc1)*
% is scaled to controls: 0 for no effect and ±100 for the full control effect.

This assay can be described thus: qHTS for Inhibitors of Inflammasome Signaling: IL-1-beta AlphaLISA Primary Screen. The settings on record: THP-1 LPS/ATP IL-1B secretion, 16 h; at 57.5 µM, active compounds read low. The method, boiled down:
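THP-1 cells pretreated 1 hr with compounds (up to 57.5 uM final), then stimulated with LPS (250 ng/mL final) plus ATP (1.25 mM final); secreted IL-1B measured by AlphaLISA after 16 hr, decreased signal indicating inhibition.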
A general note: Quantitative high-throughput screening tests each substance at several concentrations.
On to `COc1ccc(-c2cc(C(=O)N(C)Cc3ccc(OC)c(OC)c3OC)c3ccccc3n2)cc1OC`, for which the activity change is -13.9% (inactive).

For `CCOC(=O)C=Cc1ccc(C(=O)OCC)[nH]1`, the activity change is 12.1% (inactive).

As to `Cc1cc(-c2n[nH]c(=S)n2/N=C/C(Br)=C/c2ccccc2)n[nH]1`, the activity change was -103% (active).

Take `COc1cc(F)ccc1-c1cc(C(=O)NCC2CCCCC2)[nH]n1`: the activity change is -19.4% (inactive).

Take `CC(=O)N(O)CCCCCNC(=O)CCC(=O)N(O)CCCCCNC(=O)CCC(=O)N(O)CCCCCNC(=O)CCC(=O)O`: the activity change was 21.7% (inactive).

Turning to `O=[N+]([O-])c1ccccc1/C=C/CN1CCCC(CO)C1` (stereo not drawn), the activity change was -11.3% (inactive).

For `COc1ccc(CCNC(=O)COC(=O)Cc2cc(OC)c(OC)c(OC)c2)cc1`, the activity change was 28% (inactive).

As to `COC(=O)c1ccc(NC(=O)C23CC4CC(C2)CC(n2cnc(Cl)n2)(C4)C3)cc1`, the activity change was 54.6% (inactive).

Take `COc1ccc(C(=O)Nc2cccc(/C=C(/CCC(=O)O)c3nc4ccccc4s3)c2)cc1`: the activity change is 51.8% (inactive).

Turning to `CCOC(=O)C1(Cc2ccccc2C(F)(F)F)CCN(C(=O)c2cc(C)n(C)n2)CC1`, the activity change was 58% (inactive).

As to `CC(=O)NC(CC(=O)Nc1nc(-c2ccccc2)c(C(C)=O)s1)c1ccccc1` (stereo not drawn), the activity change is -10.6% (inactive).

For the molecule `CCc1c(C)nc2c(OC)cccc2c1Cl`, the activity change is -3.94% (inactive).

Turning to `O=S(=O)(/N=C(/Nc1ccccc1)c1ccccc1)c1cccs1`, the activity change was -18.2% (inactive).

Regarding `O=C(CSc1ccccc1F)NC1CCS(=O)(=O)C1` (stereo not drawn), the activity change was -10.4% (inactive).

For `CC(=O)C1=CCC(c2ccccc2)N(S(=O)(=O)c2ccc(C)cc2)C1` (stereo not drawn), the activity change is 0% (inactive).

For the molecule `COc1ccc(/C=C/C(=O)c2ccc(NS(=O)(=O)c3ccc(C)cc3)cc2)cc1O`, the activity change is -103% (active).

In the case of `O=C(Nc1ccc2c(c1)OCCO2)C(C1CC1)N1CCC(Cc2ccccc2)CC1` (stereo not drawn), the activity change is 11.6% (inactive).

For the molecule `Cc1ccc(Cn2c(C)nc3c(c2=O)c2nc4ccccc4nc2n3Cc2ccco2)cc1`, the activity change is -83.5% (active).

Turning to `NC(=O)COC(=O)/C=C/c1ccc2ccccc2n1`, the activity change is -101% (active).

As for `Cc1cc(Cl)ccc1C(=O)C1CCCN(C(=O)c2ccc3c(c2)OCO3)C1` (stereo not drawn), the activity change was -15.9% (inactive).

Regarding `O=C(/C=C/[C@H]1O[C@@H](n2cnc3c(NC(=O)c4ccccc4)ncnc32)[C@H](O)[C@@H]1O)NCc1ccccc1`, the activity change is 1.22% (inactive).

Turning to `Cc1cccc2[nH]c(CN(C)C(=O)C3CCC(=O)N(CCc4ccccc4)C3)nc12` (stereo not drawn), the activity change was 0% (inactive).

For `COC(=O)CNS(=O)(=O)c1ccc(Cc2ccc(S(=O)(=O)NCC(=O)OC)cc2)cc1`, the activity change was -100% (active).

With `COc1ccc(CC(=O)NCc2nnc(SCC(=O)Nc3ncc(C)s3)n2C)cc1`, the activity change is 15.7% (inactive).

On to `Cc1onc(-c2ccccc2)c1-c1nnc(COC(=O)c2ccc(N(C)C)cc2)o1`, for which the activity change is 21.8% (inactive).

Regarding `O=C(CSc1ccc([N+](=O)[O-])cn1)Nc1ccc(N2CCOCC2)c(Cl)c1`, the activity change was -12.5% (inactive).

In the case of `CCn1cc(CN2CCCC(CNS(=O)(=O)Cc3ccccc3)C2)cn1` (stereo not drawn), the activity change is 7.8% (inactive).

As to `O=C1c2ccccc2C(=O)C1C(=O)C1CC1`, the activity change is 8.56% (inactive).

Consider `O=C(CCNS(=O)(=O)c1ccccc1)NCCCc1ccccc1`, for which the activity change was 14.3% (inactive).

Take `CCc1ccc(OC2(C)CCN(CCOc3ccc(C)cc3)C2)cc1` (stereo not drawn): the activity change is -10% (inactive).

On to `OCC1(CCOc2ccccc2)CCN(Cc2cn[nH]c2-c2ccccc2)CC1`, for which the activity change is -2.13% (inactive).

Turning to `Oc1ccc(/C=N/N(Cc2ccccc2)c2ccccc2)cc1`, the activity change is -72.7% (active).

As for `CC(=O)Oc1c(C(=O)c2nnc(C)o2)c(=O)n(Cc2ccccc2)c2ccccc12`, the activity change was -63.6% (active).

As to `O=C(OC12CC3CC(CC(C3)C1)C2)c1ccc(NCc2cc(O)ccc2O)cc1`, the activity change was -102% (active).

With `O=C(O)c1ccc(F)c(S(=O)(=O)Nc2ccccc2)c1`, the activity change is 0% (inactive).

`OC(CNCCc1ccc(Cl)cc1Cl)COc1ccccc1` (stereo not drawn): the activity change is -91.8% (active).

Consider `CCN(CC)C(=O)c1sc2nc(-c3ccccc3)ccc2c1N`, for which the activity change is -57.4% (active).

Turning to `CCOC(=O)c1cc(-c2sc(NC(=O)c3ccccc3)nc2C)n(Cc2ccccc2)n1`, the activity change was -3.85% (inactive).

For the molecule `COCCn1c(SCC(=O)Nc2ccc(F)cc2F)nc2c(c1=O)SCC2`, the activity change is 18.2% (inactive).

As to `CC(CC(=O)C1C(C)C=CCC1(C)C)NNC(N)=O` (stereo not drawn), the activity change is 2.93% (inactive).

In the case of `Cc1ncoc1C(=O)N1CCCC(C(=O)c2ccc3c4c(cccc24)CC3)C1` (stereo not drawn), the activity change is -21.9% (inactive).

With `Fc1ccccc1/C=N/Nc1cc(N2CCCCC2)ncn1`, the activity change was -12% (inactive).

As for `COc1ccc(OCCCCN2CCC(C)CC2)cc1`, the activity change was -29.3% (inactive).

In the case of `Cc1ccc(S(=O)(=O)N2CCOCC2)cc1NC(=O)COC(=O)c1cnccn1`, the activity change is 2.75% (inactive).

In the case of `CN1CCN(CCC(=O)N/N=C/C=C2\N(C)c3ccccc3C2(C)C)CC1`, the activity change was 10.2% (inactive).

For `Cc1ccc(COc2ccc(C(=O)NN)cc2)cc1`, the activity change was -17.7% (inactive).

As for `O=S(=O)(c1ccc(Br)cc1)c1nc(-c2ccccc2)oc1NCc1cccnc1`, the activity change was -18.2% (inactive).

Take `COc1cc(NC(=O)C2CCN(c3cnccn3)CC2)cc(OC)c1`: the activity change was -9.18% (inactive).

Consider `CC(=O)Nc1ccc(Nc2c3ccccc3nc3ccccc23)cc1`, for which the activity change is -98.2% (active).

For the molecule `O=C(NCc1ccccc1)C1C(=O)N(Cc2ccccc2)C(=O)C1C1(O)CCCC1` (stereo not drawn), the activity change was -0.107% (inactive).

Take `CCOC(=O)c1c(NC(=O)c2ccc(S(=O)(=O)N(C)CC3CCCO3)cc2)sc2c1CC(C)(C)NC2(C)C` (stereo not drawn): the activity change was -16.8% (inactive).

Consider `CCN1CCN(C(=O)N(Cc2ccc(Cl)cc2)S(=O)(=O)c2ccc(C)cc2)CC1`, for which the activity change was -3.62% (inactive).

Regarding `CCC(C)Sc1nc(C)nc2c1c(=O)n(C)c(=O)n2C` (stereo not drawn), the activity change was 11.7% (inactive).

`CC1CC(C)CN(CC(=O)N2c3ccccc3CCc3ccccc32)C1` (stereo not drawn): the activity change is -6.12% (inactive).

Regarding `COc1ccccc1NC(=S)NC(=O)C(C)C`, the activity change was 3.02% (inactive).

In the case of `COc1cc(OC)cc(-c2nc3ccccc3c(=O)n2NC(=O)c2cccnc2Cl)c1`, the activity change was -0.823% (inactive).

For the molecule `Cc1nc(Nc2ccccc2C)c2cnn(C)c2n1`, the activity change was 5.45% (inactive).

Regarding `CO[C@@H]1CN(C)C(=O)c2cc(NC(=O)Nc3cc(F)ccc3F)ccc2OC[C@H](C)N(C(=O)c2ccccn2)C[C@@H]1C`, the activity change was 11% (inactive).

As for `Cc1ccc(O)c(CNc2nc3ccccc3[nH]2)c1`, the activity change is -5.71% (inactive).

As for `Cc1cccc(C)c1N1CCN(S(=O)(=O)N2CCOCC2)CC1`, the activity change was 0% (inactive).

As to `O=C(NNC(=O)C(O)c1ccccc1)NC1CCCCC1` (stereo not drawn), the activity change is 14.4% (inactive).

Consider `CCN(CC)CCCNC(=O)CCn1nc(-c2ccc(Cl)cc2)ccc1=O`, for which the activity change was 0.889% (inactive).

On to `CC(C)c1ccc(S(=O)(=O)N2CCN(C(=O)c3ccc(N4CCCC4)c([N+](=O)[O-])c3)CC2)cc1`, for which the activity change was -52% (active).

Regarding `O=C1NC[C@@H](c2ccccc2)OC(=O)[C@H](Cc2ccc(F)cc2)CC/C=C/C[C@H]1CC(=O)N(CCO)Cc1ccccc1`, the activity change was -57.4% (active).

For the molecule `COc1cc2nnn(-c3ccncc3)c2cc1OC`, the activity change is -22.1% (inactive).

For the molecule `O=C(NCc1ccccc1)C1c2ccccc2OCC(=O)N1C1CC1` (stereo not drawn), the activity change is -1.49% (inactive).

For `CN(C)C(=O)c1cccc(-c2cnc3c(NC=O)cc(-c4ccc(C(=O)N5CCOCC5)cc4)cn23)c1`, the activity change was -14.1% (inactive).

In the case of `CC1(C(=O)NCc2ccc(F)c(F)c2)Cc2c(-c3ccc4c(c3)OCO4)ccnc2O1` (stereo not drawn), the activity change is 46.6% (inactive).

For the molecule `COc1ccc(C(=O)N2CCCCC2c2cc(C(=O)Nc3ccc(F)c(Cl)c3)no2)cc1` (stereo not drawn), the activity change was -4.59% (inactive).

For `O=S1(=O)CCN(C2CCCCCCCCCCC2)CC1`, the activity change is 26.7% (inactive).

As for `COc1ccc(C2c3[nH]c4ccccc4c3CCN2CCCn2cccn2)cc1C` (stereo not drawn), the activity change was -18.9% (inactive).

Take `CNS(=O)(=O)c1cnccc1N1CCN(c2cccc(C)c2)CC1`: the activity change was -2.21% (inactive).

With `Cc1ccnc(NC(=O)c2ccc(Cl)c([N+](=O)[O-])c2)c1`, the activity change is -78.4% (active).

On to `CCN(CCCNC(=O)CCn1c(=O)[nH]c2ccsc2c1=O)c1ccccc1`, for which the activity change was -7.98% (inactive).

For the molecule `CCOc1cccc(/C=C/c2ccc3ccccc3n2)c1OC(C)=O`, the activity change is -92% (active).

As for `COc1ccc(S(=O)(=O)N(C)C[C@H]2OCc3cnnn3CCCC(=O)N([C@H](C)CO)C[C@H]2C)cc1`, the activity change is -20% (inactive).

For the molecule `CC(Nc1nc(N2CCN(CCO)CC2)nc2ccccc12)c1ccccc1` (stereo not drawn), the activity change was -90.7% (active).

With `COc1ccc(-c2nn3c(-c4ccccc4)nnc3s2)cc1OC`, the activity change was -54.1% (active).

On to `COC(=O)c1ccc(CN2C(=O)C(Cc3ccccc3)ON=C2c2ncccc2C)o1` (stereo not drawn), for which the activity change is 0% (inactive).

In the case of `CC(=O)N1CCc2c(sc(NC(=O)CCS(=O)(=O)c3ccccc3)c2C#N)C1`, the activity change result is “inactive”.

`Cc1cc(C)nc(SCc2ccccc2C#N)n1`: the activity change is -12.7% (inactive).

Turning to `Cc1cc(C(=O)OCC(=O)N2c3ccccc3NC(=O)C2(C)C)c(C)n1-c1ccccc1`, the activity change is -78.6% (active).

On to `O=C1NC[C@H](CCCCN2C[C@H](Cc3ccccc3)N(Cc3ccccc3)C(=O)C2=O)N(CCc2ccc(O)cc2)C1=O`, for which the activity change is 0% (inactive).

For `COc1cc(OC)c(C(=O)NC2CC(C)(C)NC(C)(C)C2)cc1OC`, the activity change was 0% (inactive).

With `CCCCNC1(C#N)CCN(Cc2ccccc2)CC1`, the activity change was 9.53% (inactive).

Regarding `Nc1ccccc1-c1nc2ccncc2[nH]1`, the activity change is -6.01% (inactive).

Consider `CCOc1ccc(-n2c(N)c(C(=O)NCC3CCCO3)sc2=S)cc1` (stereo not drawn), for which the activity change was -28.6% (inactive).

Turning to `Cc1ccc(C(=O)CN2C(=O)NC3(CCc4ccccc43)C2=O)c(C)c1` (stereo not drawn), the activity change was -6.4% (inactive).

In the case of `CCOc1ccc(-n2c(SCC(=O)Nc3ccc(OC)cc3)nc3sc4c(c3c2=O)CCN(C)C4)cc1`, the activity change is -16% (inactive).

With `Cc1cccc(S(=O)(=O)N(C)C[C@@H]2OCc3cnnn3CCCC(=O)N([C@H](C)CO)C[C@@H]2C)c1`, the activity change is -0.819% (inactive).

Take `O=C(NC(Cc1ccccc1)C(=O)N1CCCC1C(=O)O)c1ccccc1` (stereo not drawn) (Bz-Phe-Pro-OH; configuration not given here): the activity change is 6.95% (inactive).

Turning to `COc1ccc(-c2oc3ncn(Cc4ccco4)c(=N)c3c2-c2ccc(OC)cc2)cc1`, the activity change is -65.2% (active).

Consider `NC(=O)C1(Nc2ccccc2Cl)CCCC1`, for which the activity change is -1.93% (inactive).

The values above are taken from PubChem BioAssay AID743279 (National Center for Advancing Translational Sciences (NCATS), 2014).
